# Measurements taken from publication PMC11006913.
# Changes are numbered by the printed parent chain.
# Columns and labels:
# Assay in all cases: PBM; 200 nM protein, PBS
# Details in all cases: dsDNA, one strand shown
# PAX4 [1] = molecular target: T1, PAX4 (Homo sapiens, UniProt O43316 9-242, R200K)
# T1 sequence: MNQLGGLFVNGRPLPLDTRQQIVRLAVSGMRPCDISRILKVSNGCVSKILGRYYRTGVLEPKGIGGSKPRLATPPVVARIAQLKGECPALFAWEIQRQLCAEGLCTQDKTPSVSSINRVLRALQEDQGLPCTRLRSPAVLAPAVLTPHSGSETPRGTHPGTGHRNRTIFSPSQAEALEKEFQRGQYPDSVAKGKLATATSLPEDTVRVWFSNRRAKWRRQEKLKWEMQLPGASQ
# PAX4 [2] = molecular target: T2, PAX4 (Homo sapiens, UniProt O43316 9-242)
# T2 sequence: T1 sequence with K192R
# PAX4 [3] = molecular target: T3, PAX4 (Homo sapiens, UniProt O43316 9-242, R200Q)
# T3 sequence: T1 sequence with K192Q
# PAX4 [4] = molecular target: T4, PAX4 (Homo sapiens, UniProt O43316 9-242, F177V)
# T4 sequence: T1 sequence with F169V, K192R
# PAX4 [5] = molecular target: T5, PAX4 (Homo sapiens, UniProt O43316 9-242, F177Y)
# T5 sequence: T1 sequence with F169Y, K192R
# PAX4 [6] = molecular target: T6, PAX4 (Homo sapiens, UniProt O43316 9-242, R227W)
# T6 sequence: T1 sequence with K192R, R219W
# PRRX1 [7] = molecular target: PRRX1 (Homo sapiens, UniProt P54821 80-166, F113S)
# HOXB6 = HOXB6 (Homo sapiens, UniProt P17509 132-218, K202E)
# NKX3-2 [8] = molecular target: NKX3-2 (Homo sapiens, UniProt P78367 192-278, P234S)
# NKX3-2 [9] = molecular target: NKX3-2 (Homo sapiens, UniProt P78367 192-278)
# ALX3 [10] = molecular target: ALX3 (Homo sapiens, UniProt O95076 139-225, N203Q)
# ALX3 [11] = molecular target: ALX3 (Homo sapiens, UniProt O95076 139-225, N203S)
# PRRX1 [12] = molecular target: PRRX1 (Homo sapiens, UniProt P54821 80-166)
# Chain of PRRX1 (Homo sapiens, UniProt P54821 80-166) (P54821 80-166): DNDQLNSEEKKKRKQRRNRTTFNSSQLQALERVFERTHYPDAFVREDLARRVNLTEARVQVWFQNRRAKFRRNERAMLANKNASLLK
# Chain of HOXB6 (P17509 132-218 K202E): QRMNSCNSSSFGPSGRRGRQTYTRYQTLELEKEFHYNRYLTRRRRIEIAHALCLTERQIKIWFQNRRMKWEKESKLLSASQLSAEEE
# Chain of PRRX1 (Homo sapiens, UniProt P54821 80-166, F113S) (P54821 80-166 F113S): as the sequence (P54821 80-166) above, with F34S counted along it
# Chain of NKX3-2 (Homo sapiens, UniProt P78367 192-278) (P78367 192-278): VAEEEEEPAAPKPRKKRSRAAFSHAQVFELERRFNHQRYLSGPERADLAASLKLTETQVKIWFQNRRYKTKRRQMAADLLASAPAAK
# Chain of ALX3 (Homo sapiens, UniProt O95076 139-225, N203Q) (O95076 139-225 N203Q): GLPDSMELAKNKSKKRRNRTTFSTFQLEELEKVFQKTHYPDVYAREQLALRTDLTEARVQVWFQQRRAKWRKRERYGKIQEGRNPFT
# Chain of NKX3-2 (Homo sapiens, UniProt P78367 192-278, P234S) (P78367 192-278 P234S): as the sequence (P78367 192-278) above, with P43S counted along it
# Chain of ALX3 (Homo sapiens, UniProt O95076 139-225, N203S) (O95076 139-225 N203S): as the sequence (O95076 139-225 N203Q) above, with Q65S counted along it
sequence,measurement,setting,value
AGACAGCT,binding signal,PAX4 [1],"9.26 upbm affinity estimate (log intensity, higher = more binding, comparable within an allelic series)"
same,binding signal,PAX4 [2],"9.25 upbm affinity estimate (log intensity, higher = more binding, comparable within an allelic series)"
same,binding signal,PAX4 [3],"9.61 upbm affinity estimate (log intensity, higher = more binding, comparable within an allelic series)"
same,binding signal,PAX4 [4],"9.5 upbm affinity estimate (log intensity, higher = more binding, comparable within an allelic series)"
same,binding signal,PAX4 [5],"9.46 upbm affinity estimate (log intensity, higher = more binding, comparable within an allelic series)"
same,binding signal,PAX4 [6],"9.5 upbm affinity estimate (log intensity, higher = more binding, comparable within an allelic series)"
AGCGCCGC,binding signal,PAX4 [1],"9.3 upbm affinity estimate (log intensity, higher = more binding, comparable within an allelic series)"
same,binding signal,PAX4 [2],"9.34 upbm affinity estimate (log intensity, higher = more binding, comparable within an allelic series)"
same,binding signal,PAX4 [3],"9.35 upbm affinity estimate (log intensity, higher = more binding, comparable within an allelic series)"
same,binding signal,PAX4 [4],"9.22 upbm affinity estimate (log intensity, higher = more binding, comparable within an allelic series)"
same,binding signal,PAX4 [5],"9.31 upbm affinity estimate (log intensity, higher = more binding, comparable within an allelic series)"
same,binding signal,PAX4 [6],"9.31 upbm affinity estimate (log intensity, higher = more binding, comparable within an allelic series)"
AAATTAAG,binding signal,PAX4 [1],"11.5 upbm affinity estimate (log intensity, higher = more binding, comparable within an allelic series)"
same,binding signal,PAX4 [2],"12.1 upbm affinity estimate (log intensity, higher = more binding, comparable within an allelic series)"
same,binding signal,PAX4 [3],"11.8 upbm affinity estimate (log intensity, higher = more binding, comparable within an allelic series)"
same,binding signal,PAX4 [4],"10.4 upbm affinity estimate (log intensity, higher = more binding, comparable within an allelic series)"
same,binding signal,PAX4 [5],"10.8 upbm affinity estimate (log intensity, higher = more binding, comparable within an allelic series)"
same,binding signal,PAX4 [6],"10.8 upbm affinity estimate (log intensity, higher = more binding, comparable within an allelic series)"
CGGCCGGC,binding signal,PAX4 [1],"9.17 upbm affinity estimate (log intensity, higher = more binding, comparable within an allelic series)"
same,binding signal,PAX4 [2],"9.29 upbm affinity estimate (log intensity, higher = more binding, comparable within an allelic series)"
same,binding signal,PAX4 [3],"9.07 upbm affinity estimate (log intensity, higher = more binding, comparable within an allelic series)"
same,binding signal,PAX4 [4],"9.01 upbm affinity estimate (log intensity, higher = more binding, comparable within an allelic series)"
same,binding signal,PAX4 [5],"9 upbm affinity estimate (log intensity, higher = more binding, comparable within an allelic series)"
same,binding signal,PAX4 [6],"9.07 upbm affinity estimate (log intensity, higher = more binding, comparable within an allelic series)"
TATTTTAA,binding signal,PAX4 [1],"11 upbm affinity estimate (log intensity, higher = more binding, comparable within an allelic series)"
same,binding signal,PAX4 [2],"11.2 upbm affinity estimate (log intensity, higher = more binding, comparable within an allelic series)"
same,binding signal,PAX4 [3],"11 upbm affinity estimate (log intensity, higher = more binding, comparable within an allelic series)"
same,binding signal,PAX4 [5],"10.6 upbm affinity estimate (log intensity, higher = more binding, comparable within an allelic series)"
same,binding signal,PAX4 [6],"10.6 upbm affinity estimate (log intensity, higher = more binding, comparable within an allelic series)"
AATTATAC,binding signal,PRRX1 [7],"11.1 upbm affinity estimate (log intensity, higher = more binding, comparable within an allelic series)"
same,binding signal,HOXB6,"9.99 upbm affinity estimate (log intensity, higher = more binding, comparable within an allelic series)"
CCGAAGCC,binding signal,PAX4 [1],"9.25 upbm affinity estimate (log intensity, higher = more binding, comparable within an allelic series)"
same,binding signal,PAX4 [2],"9.26 upbm affinity estimate (log intensity, higher = more binding, comparable within an allelic series)"
same,binding signal,PAX4 [3],"9.27 upbm affinity estimate (log intensity, higher = more binding, comparable within an allelic series)"
same,binding signal,PAX4 [4],"9.17 upbm affinity estimate (log intensity, higher = more binding, comparable within an allelic series)"
same,binding signal,PAX4 [5],"9.2 upbm affinity estimate (log intensity, higher = more binding, comparable within an allelic series)"
same,binding signal,PAX4 [6],"9.18 upbm affinity estimate (log intensity, higher = more binding, comparable within an allelic series)"
GGGCGCGA,binding signal,PAX4 [1],"9.18 upbm affinity estimate (log intensity, higher = more binding, comparable within an allelic series)"
same,binding signal,PAX4 [2],"9.18 upbm affinity estimate (log intensity, higher = more binding, comparable within an allelic series)"
same,binding signal,PAX4 [3],"9.16 upbm affinity estimate (log intensity, higher = more binding, comparable within an allelic series)"
same,binding signal,PAX4 [4],"9.01 upbm affinity estimate (log intensity, higher = more binding, comparable within an allelic series)"
same,binding signal,PAX4 [5],"9.02 upbm affinity estimate (log intensity, higher = more binding, comparable within an allelic series)"
same,binding signal,PAX4 [6],"9.14 upbm affinity estimate (log intensity, higher = more binding, comparable within an allelic series)"
same,binding signal,NKX3-2 [8],"10.6 upbm affinity estimate (log intensity, higher = more binding, comparable within an allelic series)"
same,binding signal,NKX3-2 [9],"10.6 upbm affinity estimate (log intensity, higher = more binding, comparable within an allelic series)"
TAACTCAA,binding signal,PAX4 [1],"10.6 upbm affinity estimate (log intensity, higher = more binding, comparable within an allelic series)"
same,binding signal,PAX4 [2],"10.7 upbm affinity estimate (log intensity, higher = more binding, comparable within an allelic series)"
same,binding signal,PAX4 [4],"10.1 upbm affinity estimate (log intensity, higher = more binding, comparable within an allelic series)"
ATAATTTA,binding signal,PRRX1 [7],"11.2 upbm affinity estimate (log intensity, higher = more binding, comparable within an allelic series)"
same,binding signal,HOXB6,"10 upbm affinity estimate (log intensity, higher = more binding, comparable within an allelic series)"
same,binding signal,ALX3 [10],"8.61 upbm affinity estimate (log intensity, higher = more binding, comparable within an allelic series)"
same,binding signal,PAX4 [4],"10.8 upbm affinity estimate (log intensity, higher = more binding, comparable within an allelic series)"
same,binding signal,PAX4 [5],"11 upbm affinity estimate (log intensity, higher = more binding, comparable within an allelic series)"
same,binding signal,PAX4 [6],"11 upbm affinity estimate (log intensity, higher = more binding, comparable within an allelic series)"
same,binding signal,ALX3 [11],"8.73 upbm affinity estimate (log intensity, higher = more binding, comparable within an allelic series)"
same,binding signal,PRRX1 [12],"13.2 upbm affinity estimate (log intensity, higher = more binding, comparable within an allelic series)"
CCAAGTCC,binding signal,PAX4 [1],"9.27 upbm affinity estimate (log intensity, higher = more binding, comparable within an allelic series)"
same,binding signal,PAX4 [2],"9.3 upbm affinity estimate (log intensity, higher = more binding, comparable within an allelic series)"
same,binding signal,PAX4 [3],"9.4 upbm affinity estimate (log intensity, higher = more binding, comparable within an allelic series)"
same,binding signal,PAX4 [4],"9.27 upbm affinity estimate (log intensity, higher = more binding, comparable within an allelic series)"
same,binding signal,PAX4 [5],"9.25 upbm affinity estimate (log intensity, higher = more binding, comparable within an allelic series)"
same,binding signal,PAX4 [6],"9.38 upbm affinity estimate (log intensity, higher = more binding, comparable within an allelic series)"
